High-throughput results: PubChem, Broad Institute
aSyn UTR act: Activators via SNCA 5'UTR binding, MLPCN | AID 1814 | 300,000 compounds, 7.1% hits | activity score, % (tested at 7.5 µM), hits read low | alpha-synuclein 5'UTR reporter, activators screen; in the data active means activity score below about -60%
Each line names hits and unclear results; the compound was inactive in the other large screens. Not all results are given here.

CCc1nonc1NC(=O)c1oc2ccc(C)cc2c1C	aSyn UTR act -112
O=C(N/N=C/c1sc(=O)n(-c2ccccc2)c1Cl)c1ccccc1	aSyn UTR act -84
O=C(CCNC(=O)c1ccc(Cl)cc1)NCCC1=CCCCC1	aSyn UTR act -124
OCCN(/C=N/c1nc(-c2ccc(Br)cc2)cs1)CCO	aSyn UTR act -93
Cc1ccc(NCCC(=O)c2ccc(Cl)cc2)cc1	aSyn UTR act -119
COC(=O)c1ccc2c(c1)C(=O)/C(=C/c1ccc(O)cc1)O2	aSyn UTR act -118
COc1ccc(NC(=S)c2ccccc2)cc1	aSyn UTR act -148
O=C(c1ccc2oc(CCCc3ccccc3)nc2c1)N1CCCC1	aSyn UTR act -140.9
CCc1ccc(-c2nc(CSCC(=O)NCc3ccco3)c(C)o2)cc1	none
O=C(Nc1nc2c(F)cccc2s1)C1CC1	aSyn UTR act -111
Cc1ccccc1OCc1nc2c3cnn(C)c3ncn2n1	aSyn UTR act -152
Cc1sc2c(c1C)CN(CCN1CCOCC1)CN2C(=O)c1ccccc1	aSyn UTR act -82.0
Cc1cccc(NC(=O)c2cccc(OC(=S)N3CCOCC3)c2)c1C	aSyn UTR act -65.5
COc1ccc(-c2ccc(SCC(=O)Nc3nnc(C)s3)nn2)cc1	aSyn UTR act -87
O=C(COc1ccc(Cc2ccccc2)cc1)c1ccc(F)cc1	aSyn UTR act -71.8
COc1cccc(Nc2cc(C)c3ccccc3n2)c1	aSyn UTR act -62.7
CCCOc1ccc2c(C)c(CC(=O)OC)c(=O)oc2c1	aSyn UTR act -118.3
O=C1N(c2ccccc2)C[C@@H]2C[C@@H](c3cc4ccccc4o3)N3CCC[C@@]123	aSyn UTR act -594
Cc1ccc(NC(=O)c2ccc(F)cc2)nc1	aSyn UTR act -107
O=C(Nc1nccs1)c1ccc(-c2ccc(F)cc2)o1	aSyn UTR act -260
CCc1ccc(S(=O)(=O)Nc2cc3c(cc2C)n(C)c(=O)n3C)cc1	aSyn UTR act -92
COc1ccccc1NC(=O)NC(=O)c1ccccc1	aSyn UTR act -137
Oc1c(C(c2ccccc2Cl)N2CCCC2)ccc2cccnc12 (centres undefined)	none
COc1cc(-c2cc(C(=O)Nc3nc4ccccc4s3)c3ccccc3n2)cc(OC)c1OC	aSyn UTR act -65
CN(C(=O)c1cccnc1)c1nnc(-c2ccccn2)s1	aSyn UTR act -98
c1ccc(-n2cnc3cc(NCc4ccco4)ccc32)cc1	aSyn UTR act -161
Cc1ccc2[nH]c(=O)c(-c3nc4ccccn4c3NCc3ccco3)cc2c1	aSyn UTR act -100
COc1ccc(-c2nnc(NC(=O)c3cccs3)s2)c(OC)c1	aSyn UTR act -76
CC1CCCCN1C(=O)CSc1nnc(-c2cccs2)o1 (centres undefined)	aSyn UTR act -108
CCN(CC)c1ccc(/C=N/NC(=O)c2ccc3nc[nH]c3c2)c(O)c1	none
COc1ccc(Sc2nnc(Cc3ccccc3)c3ccccc23)cc1	aSyn UTR act -72.7
O=C(Cn1cc(C(F)(F)F)cc(Cl)c1=O)NCc1ccccc1	aSyn UTR act -113
Cn1/c(=N/N=C/c2ccc(N3CCOCC3)cc2)sc2ccccc21	aSyn UTR act -65.2
C=CCn1c(O)c(N=NC(=S)Nc2ccccc2C)c2cc(S(=O)(=O)N3CCOCC3)ccc21	none
COc1ccc(Nc2nc(-c3ccc4c(c3)NC(=O)CO4)cs2)cc1	aSyn UTR act -110
O=C1c2ccccc2CN1CCSC(=S)N1CCSCC1	aSyn UTR act -109
Cc1cccc(-c2noc(-c3ccccc3C(=O)NCc3ccco3)n2)c1	aSyn UTR act -62
c1ccc2c(c1)nnn2-c1ncnc2sccc12	aSyn UTR act -147
COCC(C)Nc1ncnc2c1cnn2-c1ccc(Cl)cc1 (centres undefined)	aSyn UTR act -132.4
CNc1nc(-c2ccc3c(c2)CCN3C(=O)CC(C)(C)C)c(C)s1	aSyn UTR act -118
COc1ccc(-c2noc(-c3ccc(Cl)cc3)n2)cc1	aSyn UTR act -131
C=CCSc1nnc2c(n1)[nH]c1c(C)cccc12	aSyn UTR act -158
Nc1c(C(=O)NCCc2ccccc2)nnn1Cc1ccccc1	aSyn UTR act -75.1
CCOC(=O)COn1c(-c2cccc(Cl)c2)nc2ccc([N+](=O)[O-])cc21	aSyn UTR act -192
N#Cc1cc2c(nc1SCC(N)=O)CCCCC2	aSyn UTR act -76.6
CCOC(=O)C1=NN(C(=O)c2cccc(Br)c2)C(O)(C(C)(C)C)C1 (centres undefined)	none
Cc1ccc(C)n1-c1ccc(C(=O)Nc2ccccc2)cc1	aSyn UTR act -81.7
O=[N+]([O-])c1ccc(N/N=C/c2cn(-c3ccccc3)nc2-c2ccccc2)cc1	aSyn UTR act -71
C/C(=N\NC(=O)c1cc(O)ccc1O)c1cccc(NC(=O)c2ccc(Cl)cc2)c1	aSyn UTR act -99
c1coc(-c2nc(-c3ccncc3)no2)c1	aSyn UTR act -122
CCOc1ccc(C(=O)NCCc2ccccc2)cc1	none
